Efa HMGR inh: E. faecalis class II HMG-CoA reductase inhibition; inhibition, % at 10 µM; AID 1066; actives 0.41% (n = 190,000); purified E. faecalis HMGR, NADPH absorbance 340 nm kinetic;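 active = inhibition above a set limit, the median over all tested compounds plus 3 SD, cut at about 9.5% in these data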;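 note: enzyme runs in reverse so mevalonate oxidation gives rising NADPH absorbance; 0% = complete reaction with DMSO and 100% = background rate lacking mevalonate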
L929 necroptosis: blocks zVAD induced death of L929 cells; L929 zVAD necroptosis rescue, ATP luminescence, 24 h; with zVAD 60 µM; viability rescue, % at 10 µM; actives 0.38% (n = 220,000); AID 1377;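 active = activation, scaled between plate controls, above about 75%, limit read from the data; inactive = activation under that limit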;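 note: 0% = zVAD with DMSO and 100% = DMSO alone without zVAD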
14-3-3 Bad PPI: disrupts binding of bovine 14-3-3 zeta to phospho-Bad peptide | TR-FRET 14-3-3zeta/Dy647-pBad peptide displacement, 1 h | actives 0.71% (n = 220,000) | inhibition, % at 21.7 µM | AID 781 | P63103;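 active = inhibition above about 70%, limit read from the data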;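 note: 0% = full 14-3-3 plus peptide FRET controls and 100% = background without 14-3-3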
Target sequence (P63103 whole entry, looked up): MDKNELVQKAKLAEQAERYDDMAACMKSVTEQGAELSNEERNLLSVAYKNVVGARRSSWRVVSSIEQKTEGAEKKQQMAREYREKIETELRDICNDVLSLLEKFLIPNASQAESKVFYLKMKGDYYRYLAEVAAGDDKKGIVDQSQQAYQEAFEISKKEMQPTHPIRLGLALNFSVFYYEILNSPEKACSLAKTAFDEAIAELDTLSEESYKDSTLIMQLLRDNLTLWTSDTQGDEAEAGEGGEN
Calpain2 inh: inhibitors of pig calpain II. purified calpain II, fluorogenic peptide substrate, 30 min. AID 1236. inhibition, % at 16 µM. actives 0.37% (n = 220,000);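 active = inhibition above about 50%, limit read from the data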
TNF death inh: inhibitors of TNF-alpha induced necroptosis in Jurkat FADD-/- cells; AID 463075; activation (protection from cell death), % at 10 µM; actives 0.068% (n = 220,000); Jurkat FADD-/- TNF necroptosis rescue, ATP luminescence, 24 h; 0 = TNF only, 100 = no-TNF cells;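 active = activation, meaning protection from cell death, of at least 50% relative to plate controls; inactive = activation below 50%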;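 note: necroptosis triggered by 40 ng/mL TNF-alpha added together with compound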
ROMK primary: modulates human ROMK potassium channel activity; P48048; Tet-inducible ROMK, thallium flux fluorescence; actives lie on both sides; B-score at 10 µM; actives 2% (n = 130,000); AID 1918;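 active = signal ratio slope over the read window, or its plate-corrected B-score, at least 3 SD from the plate mean, either direction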;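 note: B-score of the F/F0 ratio slope over 7 to 12 s after thallium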
Target sequence (P48048 whole entry, looked up): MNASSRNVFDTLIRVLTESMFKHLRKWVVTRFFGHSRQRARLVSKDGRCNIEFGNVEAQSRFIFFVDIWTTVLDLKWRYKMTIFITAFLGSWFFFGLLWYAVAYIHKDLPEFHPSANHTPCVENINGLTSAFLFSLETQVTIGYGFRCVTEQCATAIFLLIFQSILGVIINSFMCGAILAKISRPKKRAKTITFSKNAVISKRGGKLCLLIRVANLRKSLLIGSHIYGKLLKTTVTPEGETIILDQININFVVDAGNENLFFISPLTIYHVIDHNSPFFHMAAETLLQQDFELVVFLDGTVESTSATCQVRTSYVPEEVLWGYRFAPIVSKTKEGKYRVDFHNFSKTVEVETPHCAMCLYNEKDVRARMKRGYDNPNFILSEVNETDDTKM
The depositor's hits bear a star; i = inactive; . = no result shown; ! = not confirmed by another sample; [ ] = another dose, or the depositor's remark. Most compounds without a hit are left out; they make up all but 3% or so of the library.

SMILES	Efa HMGR inh	L929 necroptosis	14-3-3 Bad PPI	Calpain2 inh	TNF death inh	ROMK primary
Cc1ncc([N+](=O)[O-])n1CCO	-2.1	62.2	-2.2	27.2	-4.4	.
O=C(NCCc1ccccc1)c1cccs1	-1.7	-0.6	-8.9	-44.2	0.1	0.37
O=C(Nc1ccc(OC(=O)c2ccccc2)c(-c2nc3ccccc3s2)c1)c1ccccc1	-8.6	0.1	6.5	63.8*	-4.1	-1.09
Cn1cnnc1Sc1ccc(C(=O)OCC(=O)Nc2cc(Cl)cc(Cl)c2)cc1[N+](=O)[O-]	4.2	1.1	85.9*[fluorescence artefact?]	3.4	1.2	.
Nc1c(C(=O)Nc2nc3ccccc3s2)sc2nc(-c3cccs3)ccc12	-3.9	2.5	96.1*[fluorescence artefact?]	-133.8	-4.0	.
Cc1ccc(CC(=O)N2CCN(c3ccccn3)CC2)cc1	-0.2	-0.1	6.5	-34.7	1.0	-0.528
Cc1ccc([N+](=O)[O-])cc1N=Nc1c(-c2ccc([N+](=O)[O-])cc2)[nH]n(C(N)=S)c1=O	-2.0	-1.4	43.0	-56.7	-6.5	-0.065
Cn1nnnc1SCC(=O)NC(=O)c1cccc([N+](=O)[O-])c1	.	1.3	-0.1	-21.9	2.3	.
Cc1cccc(OCCC(=O)Nc2ccc(C)c(S(=O)(=O)N3CCCCC3)c2)c1	2.1	2.0	-1.0	55.1*	1.7	.
CCS(=O)(=O)CCn1c([N+](=O)[O-])cnc1C	13.6*	14.6	-3.5	-4.3	2.8	.
CC(=O)C(Cc1cnc(Cl)s1)(Cc1cnc(Cl)s1)C(C)=O	-1.8	0.0	1.4	28.5	-3.8	.
CCC1=[N+](C)CCn2c(C)ccc21	-2.1	0.4	77.2*[fluorescence artefact?]	-30.5	0.7	-0.537
CCn1ncc([C@@H]2C[C@H]3CN(Cc4cccc(Cl)c4)C(=O)[C@]34CCCN24)c1C	-1.3	0.8	0.7	6.8	0.1	-0.361
COc1cccc(-c2nc(Cc3ccc(OC)c(OC)c3)no2)c1	-0.1	2.0	6.8	-0.3	1.0	-1.81
CN1CCN(c2nc(-c3ccco3)cc(C(F)(F)F)n2)CC1	-8.9	-0.7	1.8	-38.2	0.0	.
COc1ccc(C(=O)CNc2ccc(C)cc2C)cc1	.	1.1	1.1	-3.5	-5.9	-0.994
Cc1nnc(C)n1/N=C/c1ccc(-c2ccccc2)cc1	-0.6	-0.1	4.9	17.1	-2.0	.
Cc1ccc2[nH]c(=O)c(CN(CC3COCCO3)C(=O)Nc3ccccc3F)cc2c1 (centres undefined)	-3.6	7.8	-13.1	-45.2	2.9	0.382
CC(C)(CO)NCc1cccc(OCc2ccc(Cl)cc2)c1	1.8	0.4	-1.4	1.4	4.8	-0.818
COc1ccc(S(=O)(=O)N(C)c2ccc(C(=O)N3CCCC3)cc2)cc1	9.7*	-0.2	-1.3	-3.1	0.1	-0.518
S=c1[nH]ncn2c1cc1oc3ccccc3c12	-2.0	0.7	-11.0	-19.8	-0.7	-0.0396
COc1ccccc1/C=N/NC(=S)NCc1ccco1	.	-0.5	-0.8	60.1*	1.7	-0.188
CN1CCc2nc(SCc3ccc(Cl)cc3)c(C#N)c(-c3cccs3)c2C1	.	-0.2	.	.	-10.0	-3.38*
O=c1[nH]c(-c2ccc(F)cc2)nc2c1sc(=S)n2-c1ccccc1	-8.8	-0.2	-6.4	11.3	-0.2	.
CC(=O)Nc1ccc(S(=O)(=O)NCC(=O)OCC(=O)N2CCCc3ccccc32)cc1	1.6	0.6	-6.5	-9.6	2.3	0.191
SMILES	Efa HMGR inh	L929 necroptosis	14-3-3 Bad PPI	Calpain2 inh	TNF death inh	ROMK primary
COc1ccccc1NC(=O)C(=O)N/N=C/c1ccc([N+](=O)[O-])s1	-1.2	0.1	84.4*	-36.2	-3.3	0.174
CCN(CC)S(=O)(=O)c1ccc(NC(=O)c2cccc3c2C(=O)N(CCOC)C3)cc1	-3.2	1.5	84.1*[fluorescence artefact?]	-127.2	1.4	.
CS(=O)(=O)N1CCN(Cc2ccccc2C(F)(F)F)CC1	-1.7	-0.4	-4.5	-13.8	-3.5	.
Cc1ncc([N+](=O)[O-])n1CC(C)O (centres undefined)	15.6*!	0.2	-0.6	11.3	-1.0	.
COc1cccc(-c2nnc(Nc3nc4c(F)cccc4s3)o2)c1	-2.8	-0.7	4.6	3.7	-0.2	9.44*
O=C(O)c1cccc(NC(=S)NC(=O)c2ccc(-c3ccccc3)cc2)c1	-2.6	-1.2	-0.7	70.4*	-1.2	0.0262
COc1ccc(-c2nc3ccccc3n2Cc2ccccc2)cc1	0.8	0.1	-1.9	-21.7	-3.0	-0.583
CCN(C(=O)COC(=O)c1cccnc1Nc1ccccc1F)C1CCS(=O)(=O)C1 (centres undefined)	-0.4	0.4	6.6	17.0	1.2	-0.492
CCOC(=O)c1ccc(NC(=O)Cn2c(-c3nonc3N)nc3ccccc32)cc1	-3.2	0.0	12.4	58.9*	0.4	-0.168
CC1=NN(c2ccccc2)C(=O)/C1=C\c1cc(C)n(-c2cccnc2)c1C	.	0.3	-4.5	-10.4	-1.6	.
O=C(CNc1ccc(Br)cc1)c1ccc(O)cc1	-3.6	-0.2	-9.2	9.5	-1.7	-0.0323
C=CCN1C(=O)N/C(=C/c2ccc(N3CCOCC3)o2)C1=O	-1.3	0.9	-8.5	1.8	0.2	-3.79*
CCN(CC)c1ccc(/C=N/Nc2nc3ccccc3[nH]2)cc1	-5.4	49.8	-3.4	-3.9	7.5	0.312
COc1ccc(OC)c(N(CC(=O)N2CCN(c3cc(Cl)ccc3C)CC2)S(C)(=O)=O)c1	-6.8	-0.8	-13.7	57.2*	-2.7	-0.652
CNCCCC1Sc2ccccc2Oc2ccccc21 (centres undefined)	-3.0	-0.7	40.6	16.1	0.8	-3.68*
CC(C)c1cc(NCC2CCCO2)n2c(nc3ccccc32)c1C#N (centres undefined)	-4.6	-0.5	1.0	i	-1.5	0.926
O=c1c(O)cccc2cc(O)c(O)c(O)c12	.	-1.0	94.0*	19.5	-6.4	.
COCCn1c(Cc2ccccc2)nnc1SCc1nc2ccccc2c(=O)[nH]1	-0.2	1.2	-1.3	-8.3	-4.3	.
Nc1c(C(=O)Nc2ccccc2)sc2nc(-c3ccco3)ccc12	2.8	-0.1	76.1*[fluorescence artefact?]	-246.2	-3.6	0.0796
O=C(CCl)NC(=O)NC12CC3CC(CC(C3)C1)C2	-2.5	0.8	5.6	-15.5	-3.5	-0.981
O=C(Cn1cnc2ccc(Cl)cc2c1=O)c1cccs1	-4.3	1.3	-9.3	7.4	67.2*	.
S=C(NCc1ccco1)N/N=C/c1ccc(Cl)cc1	1.5	-0.3	2.7	67.7*	1.2	0.35
COc1ccccc1-c1nnc(Nc2nc3c(OC)cccc3s2)o1	-7.7	0.7	-7.8	-199.6	-9.7	2.38*
O=C(O)c1ccc(N2C(=O)/C(=C/c3ccc(-c4ccc([N+](=O)[O-])cc4)o3)C=C2c2ccccc2)cc1	2.2	3.6	93.7*	37.0	-13.4	-0.0402
CCOC(=O)c1c(NC(=O)C2CC(Cl)=CCC2C(=O)O)sc2c1CC(C)(C)OC2 (centres undefined)	1.2	0.4	-1.8	-8.9	1.0	-0.372
